Measurements taken from PubChem BioAssay AID2283097 (EPA ToxCast).
Results filed as inconclusive are left out. Active and inactive are the calls of the source. How the source made its calls: active means hit-call score of the fitted dose curve at least 0.9, where 1 is the maximum; inconclusive means response in the unintended direction; inactive means score below 0.9.

target: human CYP1B1, CYP1B1 (gene 1545) (UniProt Q16678); assay: NVS_ADME_hCYP1B1: NovaScreen (NVS) CYP450-related Enzyme Activity (ADME) Assay for human CYP1B1
Method: NVS_ADME_hCYP1B1 is a biochemical, single-readout assay that uses extracted gene-proteins in a cell-free assay. Measurements were taken 1 hour after chemical dosing in a 96-well plate.NVS_ADME_hCYP1B1 is one of one assay component(s) measured or calculated from the NVS_ADME_hCYP1B1 assay. It is designed to make measurements of enzyme activity, a form of enzyme reporter, as detected with fluorescence intensity signals by Fluorescence technology.Data from the assay component NVS_ADME_hCYP1B1 was analyzed into 1 assay endpoint. This assay endpoint, NVS_ADME_hCYP1B1, was analyzed in the positive analysis fitting direction relative to Acetonitrile as the negative control and baseline of activity. Using a type of enzyme reporter, loss-of-signal activity can be used to understand changes in the enzymatic activity as they relate to the gene CYP1B1. Furthermore, this assay endpoint can be referred to as a primary readout, because this assay has produced multiple assay endpoints where this one serves a enzymatic activity function. To generalize the intended target to other relatable targets, this assay endpoint is annotated to the cyp intended target family, where the subfamily is xenobiotic metabolism.
Binding assays used specific radioligands (tritiated, iodinated) with non-radioactive competitive displacement ligands in agonist or antagonist protocols (as indicated) and various reference compounds and inhibitors to titrate specific binding to receptors and transporters. Most enzyme assays (CYPs, kinases, phosphatases, proteases, HDACs) used recombinant protein and specific substrates (fluorescence mostly, some colorimetric and radioactive) and inhibitors, followed by a biochemical separation of substrate and product. All assays for the biochemical HTS were initially run in duplicate at a single concentration (10 uM for CYP450 assays and 25 uM for all others). Assay-chemical combinations meeting a pre-defined threshold (e.g., 30% inhibition and other criteria defined below) were then run in singleton concentration-response format with maximum concentration of 20 uM for CYPs and 50 uM for all others. Each assay was run with positive and negative controls, and concurrent controls on every plate. The follow-up (secondary) screen tested active chemical-pairs in concentration series, as well as a few additional assays not tested in the primary screen, some selected negative inactives, and several cases re-run in the concentration series for confirmatory purposes.

Chain of human CYP1B1, CYP1B1 (gene 1545) (Q16678 whole entry, looked up): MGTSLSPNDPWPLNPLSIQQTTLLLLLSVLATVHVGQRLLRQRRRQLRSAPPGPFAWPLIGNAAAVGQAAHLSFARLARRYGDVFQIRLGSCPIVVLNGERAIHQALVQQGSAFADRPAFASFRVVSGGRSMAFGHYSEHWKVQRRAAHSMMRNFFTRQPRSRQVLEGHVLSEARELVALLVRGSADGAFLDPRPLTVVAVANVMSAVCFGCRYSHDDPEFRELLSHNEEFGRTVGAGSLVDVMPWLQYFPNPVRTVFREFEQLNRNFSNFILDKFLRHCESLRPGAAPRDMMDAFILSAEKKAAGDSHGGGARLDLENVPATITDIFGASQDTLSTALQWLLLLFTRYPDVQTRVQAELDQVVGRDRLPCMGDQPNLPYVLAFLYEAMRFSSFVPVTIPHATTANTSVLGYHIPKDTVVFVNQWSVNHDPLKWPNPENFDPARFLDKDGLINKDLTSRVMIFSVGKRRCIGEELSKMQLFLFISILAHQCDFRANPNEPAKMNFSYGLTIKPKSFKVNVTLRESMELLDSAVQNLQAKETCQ

| Structure (SMILES) | outcome | AC50 |
| --- | --- | --- |
| CCCN(CCOc1c(Cl)cc(Cl)cc1Cl)C(=O)n1ccnc1 | inactive | – |
| Cc1ccn2nc(S(=O)(=O)Nc3c(F)cccc3F)nc2n1 | inactive | – |
| COP(=S)(OC)SCn1nnc2ccccc2c1=O | – | 498 nM (active) |
| Cc1ccc(-c2c(Cl)nc(C#N)n2S(=O)(=O)N(C)C)cc1 | inactive | – |
